In PubChem BioAssay (NCI):
This is part of a sample that, as a whole, favours compounds with a hit. Of some 79,000 tested, about 15% had one in any assay. Cut-off read from the data, not from the text of the source: active = growth inhibition above about 70%; inactive = the rest.

How the values were obtained:
[1] = NCI Yeast Anticancer Drug Screen. Data for the rad50 strain (AID 155);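 note: 0% = growth of vehicle-only cultures of the same strain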; conditions: S. cerevisiae rad50 strain growth inhibition; at 50.0 µM; stronger effect = higher value
Outline: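 A DNA repair-deficient yeast mutant serves as the test organism; compound-induced growth inhibition is calculated against vehicle-treated cells.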

[2] = NCI Yeast Anticancer Drug Screen. Data for the mec2-1 strain (AID 157); conditions: S. cerevisiae mec2-1 strain, at 50.0 µM, stronger effect = higher value
Outline: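 Compounds were applied to mec2-1 yeast cells. Their growth was then compared with that of vehicle-treated cultures to give growth inhibition.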

[3] = NCI Yeast Anticancer Drug Screen. Data for the sgs1 mgt1 strain (AID 161);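 note: 0% = growth of cultures given vehicle only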; conditions: S. cerevisiae sgs1 mgt1 strain, at 50.0 µM, stronger effect = higher value
Outline: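 Compounds are added to genetically altered yeast, and growth is compared with cultures given vehicle alone to give percent inhibition.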

[4] = NCI Yeast Anticancer Drug Screen. Data for the cln2 rad14 strain (AID 165);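 note: 0% = growth equal to vehicle treated cultures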; conditions: S. cerevisiae cln2 rad14 strain, at 50.0 µM, stronger effect = higher value
Outline: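 Strain: cln2 rad14 yeast, altered in cell cycle control and DNA damage repair. Read-out: growth inhibition vs vehicle.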

[5] = NCI Yeast Anticancer Drug Screen. Data for the bub3 strain (AID 167); conditions: S. cerevisiae bub3 mutant strain, at 50.0 µM, stronger effect = higher value
Outline: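 Inhibition values come from growth of compound-treated mutant yeast normalised to vehicle-treated controls.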

[6] = NCI Yeast Anticancer Drug Screen. Data for the mlh1 rad18 strain (AID 175); conditions: S. cerevisiae mlh1 rad18 strain growth inhibition; at 50.0 µM; stronger effect = higher value
Outline: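 A repair-deficient yeast strain is exposed to test compound, and growth is scored relative to vehicle-treated controls.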

Measured: growth inhibition

CC1=CCCC(C)(C)C1/C=C\C(C)=N\Nc1ccc([N+](=O)[O-])cc1[N+](=O)[O-] (centres undefined)
inactive: [1] 0.55% | [2] -3.3% | [3] -12.3% | [4] -33.9% | [5] -0.15% | [6] 6.3%

COc1cccc(-c2cc(=O)c3cc(OC)ccc3[nH]2)c1
inactive: [1] -19.8% | [2] -1.6% | [3] -14% | [4] 6.15% | [5] 13.2% | [6] -13.3%

COc1ccc(Br)cc1C1SCC(=O)N1c1nncs1 (centres undefined)
inactive: [1] 12% | [2] 7.7% | [3] 26.8% | [4] 11.2% | [5] 16.4% | [6] 23.8%

C[CH2][Ge]([CH2]C)[CH2]C.C[CH2][Ge]([CH2]C)[CH2]C
inactive: [1] 6.5% | [2] 0.35% | [3] -2.45% | [4] -25.4% | [5] 0.9% | [6] -3%

Cc1ccccc1NC(=O)Cc1csc2[n+]1C(=O)/C(=C\c1ccc3c(c1)OCO3)S2
inactive: [1] 22.9% | [2] 7.6% | [3] 17.9% | [4] 3% | [5] 11.2% | [6] 7%

CC(=O)CC(=O)NCCN(C)C
inactive: [1] -23.6% | [2] -43% | [3] -11.2% | [4] 5.95% | [5] -9.3% | [6] -6.65%

O=c1[nH]cc(C2OCC(O)C(O)C2O)c(=O)[nH]1 (centres undefined)
inactive: [1] 1.45% | [2] -14.4% | [3] 0.5% | [4] 1.95% | [5] -19.1% | [6] -32.5%

C1CC[N+]2(CC1)CCCCC2
inactive: [1] 0.1% | [2] 9.4% | [3] -0.55% | [4] 14.2% | [5] 23.1% | [6] -0.45%

CSCCC(NCc1c(O)ccc2c(-c3ccccc3)cc(=O)oc12)C(=O)O (centres undefined)
inactive: [1] -23.3% | [2] -20.5% | [3] -30.1% | [4] -1.5% | [5] -2.95% | [6] -31.2%

CC1=C(C(=O)Nc2ccc([N+](=O)[O-])cc2)C(c2ccc3c(c2)OCO3)C(C(=O)Nc2ccc([N+](=O)[O-])cc2)=C(C)N1
inactive: [1] 8.65% | [2] 15.3% | [3] 21.6% | [4] 24.4% | [5] 10.2% | [6] 7.05%

CSc1ccc(NC(=O)SCc2ccccc2)cc1
inactive: [1] -3.5% | [2] 5.15% | [3] 1% | [4] -2.7% | [5] 15.9% | [6] 8.55%

CCOC(=O)Cc1csc(NC(NC(=O)OCC)(C(=O)OCC)C(F)(F)F)n1 (centres undefined)
inactive: [1] 2.4% | [2] -0.3% | [3] -17.9% | [4] -4.2% | [5] -12.3% | [6] -6.25%

Cc1cc(C)c(C(=O)Oc2ccc(C)c(CC(Cl)(Cl)Cl)c2)c(C)c1
inactive: [1] 32.8% | [2] 9% | [3] 4.85% | [4] 19.1% | [5] -0.2% | [6] 14.4%

C/C=C/Cc1ccc(O)cc1
inactive: [1] 4.9% | [2] -6% | [3] -1% | [4] -25.4% | [5] -1.4% | [6] -1.05%

CC1=C(C)C2(C)C(C)C2(C)C1C (centres undefined)
inactive: [1] -5.8% | [2] -13.3% | [3] 17.9% | [4] 20.6% | [5] 35% | [6] -1.7%

CC(C)NC(=O)OCc1c(COC(=O)NC(C)C)c(S(=O)(=O)c2ccccc2)n2c1CCC2
inactive: [1] 11.5% | [2] 1.5% | [3] -20.6% | [4] 4.7% | [5] 1.35% | [6] 25.6%

N#Cc1c(-c2ccccc2)[nH]c2ccc(Cl)cc2c1=O
inactive: [1] 6.6% | [2] -30.5% | [3] -21.7% | [4] -7.8% | [5] -9.75% | [6] -28.1%

COc1cc2c(cc1OC)[C@H](C)N1CCc3cc(OC)c(OC)cc3[C@@H]1C2
inactive: [1] 2.1% | [2] -29.6% | [3] 6.65% | [4] 14.3% | [5] 9.45% | [6] -37%

Cn1c(=O)[nH]c2c(-c3ccccc3)n[nH]c2c1=O
inactive: [1] 11.3% | [2] -1.65% | [3] 3.5% | [4] -45.5% | [5] 1.4% | [6] 4.3%

O=C(O)c1cc(-c2ccccc2)ccc1O
inactive: [1] 27.8% | [2] -70.3% | [3] 12.6% | [4] 25.2% | [5] -2.6% | [6] 46.6%

CC1(C)CC(=O)C(/C=N/C(=S)NCCc2ccccc2)=C(O)C1
inactive: [1] -22.8% | [2] -53.4% | [3] -21.3% | [4] -2.85% | [5] -14.8% | [6] -7.6%

CN(c1ccccc1)S(=O)(=O)c1ccc([N+](=O)[O-])cc1
inactive: [1] -13.4% | [2] -52.7% | [3] 6.75% | [4] -7.1% | [5] 21.8% | [6] -5.45%

CC(C)c1ccc(OCC2CCCO2)cc1 (centres undefined)
inactive: [1] 37.4% | [2] 0.95% | [3] 39% | [4] 41.7% | [5] 28.9% | [6] 27.4%

Nc1ncc(Cl)c(NCC2(CO)CC(CCc3ccccc3)C2)n1 (centres undefined)
inactive: [1] -4.7% | [2] -19.1% | [3] -11.6% | [4] -1.15% | [5] -37% | [6] 2.35%

CC(NC(=O)C(=O)c1ccccc1)c1ccccc1 (centres undefined)
inactive: [1] 10.4% | [2] -2.95% | [3] -13.6% | [4] 20.1% | [5] 27.4% | [6] -12.2%

Nc1c(F)c(F)cc(F)c1[N+](=O)[O-]
inactive: [1] 2.6% | [2] -2.7% | [3] 2.55% | [4] 7.6% | [5] 9.6% | [6] 4.35%

CC(=O)OC1CCC2(C)C(=CCC3C2CCC2(C)C(/C(C)=N/NC(N)=S)=CCC32)C1 (centres undefined)
inactive: [1] 58.8% | [2] 55.4% | [3] 67.6% | [4] 49.6% | [5] 37.7% | [6] 54.1%

Cc1cccc(N=Nc2ccc(N=Nc3c(O)ccc4ccccc34)cc2C)c1
inactive: [1] -3.5% | [2] 2.85% | [3] 16.4% | [4] 0.65% | [5] 17.3% | [6] 11.2%

Nc1nc(-c2cc(C(c3ccccc3)c3ccccc3)nc(N)n2)cc(C(c2ccccc2)c2ccccc2)n1
inactive: [1] -6.45% | [2] 13.8% | [3] -24.6% | [4] 3.45% | [5] -2.3% | [6] 9.95%

COc1ccc2c(=O)cc(-c3ccncc3)oc2c1OC
inactive: [1] 40.2% | [2] 7.8% | [3] -4.05% | [4] 2.3% | [5] -47% | [6] 31.2%

CCOC(=O)/C=C/SCC(N)C(=O)OCC (centres undefined)
inactive: [1] -14.4% | [2] -1.45% | [3] -12.9% | [4] 19.6% | [5] -5.55% | [6] -4.55%

CN(C)c1nc(OC2C(C3COC(C)(C)O3)OC3OC(C)(C)OC32)nc(N(C)C)n1 (centres undefined)
inactive: [1] 36.9% | [2] -9.65% | [3] 9.65% | [4] 26% | [5] -4.35% | [6] 2.15%

Cc1ccc(S(=O)(=O)Nc2ccccc2)cc1
inactive: [1] 18% | [2] -27.9% | [3] 21% | [4] -20.2% | [5] 3.8% | [6] 37.3%

O=C1COC(C(O)(c2ccccc2)c2ccccc2)C(=O)N1 (centres undefined)
inactive: [1] -5.35% | [2] -18.9% | [3] -1.3% | [4] -65% | [5] -21.4% | [6] 6.25%

CC(C)(C)c1cc(-c2cc(C(C)(C)C)[nH]n2)n[nH]1
inactive: [1] 12.8% | [2] 4% | [3] 12.7% | [4] 9.05% | [5] 14.2% | [6] 10.3%

CCCCCCCCC1CC(=O)OC1=O (centres undefined)
inactive: [1] 0.05% | [2] 0.55% | [3] -0.65% | [4] 7.05% | [5] -1.55% | [6] -2.35%

COC(=O)C1CCC(=O)C(Sc2ccccc2)C1 (centres undefined)
inactive: [1] 25.1% | [2] -11.9% | [3] 18.4% | [4] 6% | [5] 32.1% | [6] 28.4%

O=S(=O)(Nc1nc2ccccc2nc1Nc1cccc2ccccc12)c1ccccc1
inactive: [1] -1.3% | [2] -5.05% | [3] 3.8% | [4] -13.5% | [5] -10.9% | [6] -26.4%

N#C/C(=C\c1c(S(=O)(=O)O)sc2ccccc12)C(N)=O (tested in a mixture with another compound)
inactive: [1] 30.3% | [2] 10.1% | [3] 17.1% | [4] 25.3% | [5] -0.9% | [6] 21.8%
